# Screens: PubChem, several laboratories
# An excerpt weighted towards active compounds, which were near 3.8% of everything screened.
# PAFAH1B3 FP inh – PAFAH1B3 enzyme inhibitors, primary screen, biochemical, fluorescence polarization, human. Platelet-activating factor acetylhydrolase IB subunit alpha1 (Homo sapiens), Q15102. recombinant PAFAH1B3, FP-rhodamine probe. inhibition, % at 3.39 µM. actives 0.28% (n = 340,000). AID 492972, 2010;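 active = inhibition above the screen-wide average of all tested compounds plus 3 SD, cut at about 25% in these data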;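 also: 0% = enzyme with DMSO only and 100% = wells lacking PAFAH1B3 protein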
# DSG3 Ab inh – inhibitors of pemphigus antibody binding to DSG3, primary screen, biochemical, bead-based, flow cytometry, scFv-GFP. Desmoglein-3 (Homo sapiens), P32926. DSG3-coupled beads, scFv-anti-DSG3-GFP binding; hits give low values. binding (percent of control), % at 10 µM. actives 0.48% (n = 310,000). AID 588358, 2011;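 active = binding more than 3 SD below its plate's average and above zero; inconclusive = below that plate limit but binding exactly zero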;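 also: hits lower antibody fragment binding to DSG3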
# PAFAH1B2 inh – PAFAH1B2 enzyme inhibitors, primary screen, biochemical, fluorescence polarization, human; Platelet-activating factor acetylhydrolase IB subunit alpha2 (Homo sapiens), P68402; recombinant PAFAH1B2, FP-rhodamine activity probe; inhibition, % at 3.39 µM; actives 1.2% (n = 340,000);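 active = inhibition above the mean of all tested compounds plus 3 SD, cut at about 24% in these data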;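 also: 0% = enzyme with DMSO and 100% = wells lacking PAFAH1B2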
# Target sequence (P68402 whole entry, looked up): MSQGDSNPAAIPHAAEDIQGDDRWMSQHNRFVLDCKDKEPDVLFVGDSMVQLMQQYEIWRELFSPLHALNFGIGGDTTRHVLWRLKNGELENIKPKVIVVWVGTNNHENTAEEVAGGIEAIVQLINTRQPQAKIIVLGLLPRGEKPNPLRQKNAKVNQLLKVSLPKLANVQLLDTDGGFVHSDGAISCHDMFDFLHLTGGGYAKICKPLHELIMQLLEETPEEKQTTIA
# PfM18AAP inh – PfM18AAP inhibitors, malaria aminopeptidase, primary screen, biochemical, QFRET, recombinant enzyme. M18 aspartyl aminopeptidase (Plasmodium falciparum 3D7). H-Glu-NHMec fluorogenic cleavage. inhibition, % at 7.35 µM. actives 1.2% (n = 290,000). AID 1822, 2009;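 active = inhibition above the campaign mean inhibition over all tested compounds plus 3 SD, cut at about 28% in these data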;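 also: 0% = plate median of test compound wells and 100% = 2 mM ZnCl2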
# pPAFAH FP inh – pPAFAH enzyme inhibitors, primary screen, biochemical, fluorescence polarization, human; inhibition, % at 3.39 µM; AID 463082, 2010; recombinant pPAFAH, FP-rhodamine probe fluorescence polarization; actives 1.5% (n = 330,000);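 active = inhibition above the mean inhibition across the screen plus 3 SD, cut at about 25% in these data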;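 also: inhibitors block binding of the rhodamine activity-based probe so polarization drops; 0% = enzyme with DMSO and 100% = wells lacking pPAFAH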
# Target sequence (Q13093 whole entry, looked up): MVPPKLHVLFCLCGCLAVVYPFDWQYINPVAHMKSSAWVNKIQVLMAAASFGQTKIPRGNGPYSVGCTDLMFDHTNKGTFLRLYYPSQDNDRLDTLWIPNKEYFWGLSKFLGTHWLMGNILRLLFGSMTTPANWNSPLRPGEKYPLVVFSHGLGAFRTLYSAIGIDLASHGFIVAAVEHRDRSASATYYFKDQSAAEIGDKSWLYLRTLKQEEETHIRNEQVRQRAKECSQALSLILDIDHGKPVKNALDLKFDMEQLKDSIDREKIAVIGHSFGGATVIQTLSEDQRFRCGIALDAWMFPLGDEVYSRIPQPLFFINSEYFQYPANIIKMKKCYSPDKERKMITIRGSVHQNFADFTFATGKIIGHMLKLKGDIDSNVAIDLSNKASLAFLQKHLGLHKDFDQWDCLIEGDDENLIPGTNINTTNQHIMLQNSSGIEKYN
# PAFAH2 FP inh – PAFAH2 enzyme inhibitors, primary screen, biochemical, fluorescence polarization, human; actives 0.99% (n = 340,000); Platelet-activating factor acetylhydrolase 2, cytoplasmic (Homo sapiens), Q99487; inhibition, % at 3.39 µM; recombinant PAFAH2, FP-rhodamine activity probe;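 active = inhibition above the mean over all tested compounds plus 3 SD, cut at about 30% in these data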;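 also: inhibitors block probe labeling of enzyme so polarization drops; 0% = enzyme with DMSO and 100% = wells lacking PAFAH2 protein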
# PAFAH2 confirm – PAFAH2 enzyme inhibitors, confirmation, biochemical, fluorescence polarization, human; shares compounds with PAFAH2 FP inh; recombinant PAFAH2, FP-rhodamine activity probe; inhibition, % at 3.39 µM; actives 65% (n = 2,300); AID 493030, 2011;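 active = mean inhibition over three repeats above a set limit taken from the earlier primary screen, cut at about 30% in these data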;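 also: inhibitor blocks binding of rhodamine activity probe so polarization falls; 0% = enzyme with DMSO and 100% = wells lacking PAFAH2 protein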
# Active calls of the source: *; ? = inconclusive; · = no result shown.
SMILES,PAFAH1B3 FP inh,DSG3 Ab inh,PAFAH1B2 inh,PfM18AAP inh,pPAFAH FP inh,PAFAH2 FP inh,PAFAH2 confirm
Cc1ccc(C(=O)OCC(=O)Nc2ccc(F)c(Cl)c2)o1,3.1,97.7,0.8,·,7.4,84.8*,74.8*
Cc1ccc(C(=O)OCC(=O)Nc2ccc(C)c(S(=O)(=O)N3CCCCC3)c2)o1,·,105.5,·,·,·,·,·
CN(Cc1c(F)cccc1Cl)C(=O)c1ccc2ccccc2n1,-1.1,119.4,5.5,-3.3,9.0,-1.4,·
COC(=O)C(C)Sc1nc2ccsc2c(=O)n1Cc1ccccc1 (configuration not stated),0.4,100.6,2.1,-0.7,1.6,34.5*,23.5
O=C(CO/N=C/c1ccc(OC(F)F)cc1)NCc1cccs1,0.8,90.7,-2.3,-7.9,3.9,-3.0,·
Cc1cc(C(=O)OCC(=O)Nc2ccccc2)c(C)o1,4.9,128.1,-0.5,-16.1,3.7,77.6*,74.2*
C/C(=N\OC(=O)c1ccccc1)c1cc(-c2ccc(Cl)cc2)no1,2.1,102.2,2.4,-11.0,2.2,-4.1,·
COc1ccc(C(=O)OCC(=O)Nc2c(C)cccc2C)c(OC)c1OC,4.1,119.4,2.3,-8.4,2.2,52.2*,42.9*
COc1ccc(C2CCCCCN2C(=O)C2CCN(S(=O)(=O)c3ccc(C)cc3)CC2)cc1 (configuration not stated),·,93.1,·,·,·,·,·
COc1ccc(CCNC(=O)COC(=O)CNS(=O)(=O)c2ccc(SC)c([N+](=O)[O-])c2)cc1,3.8,·,4.7,·,7.8,-6.5,·
NS(=O)(=O)c1ccc(-c2ccc(/C=N/Nc3ccc(C(=O)O)cc3)o2)cc1,4.5,95.2,7.8,24.3,21.4,2.9,·
Cc1ccc(S(=O)(=O)N2C[C@]3(O)C[C@@H]4C(=O)N(c5ccccc5)C(=O)[C@@H]4C[C@]3(OC(=O)NCC3CCCCC3)C2)cc1,·,99.4,·,·,·,·,·
O=C(COC(=O)CC1CC2CCC1C2)Nc1c(F)cccc1F (configuration not stated),0.1,112.1,2.9,2.5,23.9,21.8,·
CCOC(=O)c1cn(-c2c(C)n(C)n(-c3ccccc3)c2=O)c2c(F)c(F)c(F)cc2c1=O,·,95.0,·,6.2,4.0,·,·
O=C(O)c1ccccc1NC(=O)C1CCN(S(=O)(=O)c2ccc3c(c2)OCCO3)CC1,·,96.8,·,·,·,·,·
O=C(CCN1C(=O)/C(=C/c2ccc(F)cc2)SC1=S)Nc1cc([N+](=O)[O-])ccc1O,7.9,?,6.3,-2.8,5.3,64.9*,69.3*
O=C(N/N=C/c1cc([N+](=O)[O-])ccc1O)C1CCCCC1,7.0,98.7,8.7,-3.3,8.3,58.8*,40.6*
O=C(CNC(=O)c1ccco1)OCC(=O)c1ccc(Cl)cc1,0.7,106.9,-3.7,-12.4,1.6,3.3,·
CCC(C(=O)Nc1ccc2[nH]ncc2c1)c1ccccc1 (configuration not stated),13.2,96.0,14.3,-1.0,1.1,7.1,·
CCC1CN(S(=O)(=O)c2ccc3c(c2)NC(=O)CC(=O)N3)c2cc(Cl)ccc2O1 (configuration not stated),4.9,107.9,10.9,4.4,1.9,45.1*,19.7
O=C(O/N=C1\CCS(=O)(=O)c2sccc21)c1ccc(F)cc1,-2.1,99.2,2.9,1.8,2.3,52.1*,55.3*
CC(=O)Nc1ccc(NC(=O)Cc2ccc(S(=O)(=O)N3CCCCC3)cc2)cc1,1.1,102.0,-0.5,·,·,-5.2,·
Cc1nc(N)sc1-c1csc(NCc2ccccc2)n1,7.4,105.4,12.3,19.4,14.2,9.0,·
Cc1ccsc1C(=O)OCC(=O)Nc1c(Cl)cccc1C(F)(F)F,1.1,80.0,4.0,-10.8,14.7,31.1*,30.0*
c1ccc(-c2csc(NC3CCCCC3)n2)cc1,-3.9,95.7,2.7,-5.1,3.7,0.0,·
SMILES,PAFAH1B3 FP inh,DSG3 Ab inh,PAFAH1B2 inh,PfM18AAP inh,pPAFAH FP inh,PAFAH2 FP inh,PAFAH2 confirm
COc1ccc(NC(=O)COC(=O)c2ccc(N3CCCC3=O)cc2)cc1,-0.5,108.1,1.7,·,0.8,83.5*,67.0*
O=C(COC(=O)c1cccnc1Cl)Nc1ccc2c(c1)OCO2,13.9,120.7,3.3,-2.8,5.0,75.0*,60.1*
CSc1cc(C)c(OCC(=O)Nc2c(C)nn(C)c2C)c(C)c1,5.3,103.4,0.9,-1.8,-2.4,1.8,·
Cc1ccc(NC(=O)COC(=O)CCC2CCCC2)c(Br)c1,5.7,99.0,1.8,·,17.8,31.4*,14.0
N=C(N)N1CCN(Cc2ccccc2)CC1,·,·,·,4.6,-0.2,·,·
O=C(c1cc(-c2ccc(Cl)cc2Cl)on1)N1CCCCCC1,7.0,104.7,5.2,2.1,4.2,7.0,·
Cc1ccc(C(=O)OCC(=O)NCc2cccs2)cc1,-8.1,100.5,-0.7,-3.6,17.7,52.9*,46.4*
Cc1cccc(C(=O)Nc2sc(C)c(-c3ccccc3)c2C#N)c1,-4.1,102.2,1.1,-0.1,-0.9,47.2*,-1.3
O=C(O/N=C/c1cccc([N+](=O)[O-])c1)C1CC1,5.7,104.4,8.8,4.5,21.6,92.0*,77.8*
CC(CNC(=O)COC(=O)c1cccs1)c1ccccc1 (configuration not stated),6.1,122.7,1.3,·,1.5,75.4*,72.7*
COc1cccc(/C=C/C(=O)OCC(=O)NCCC2=CCCCC2)c1,10.4,101.4,2.9,-0.6,9.7,46.5*,31.3*
CN(CC(=O)Nc1cc(Cl)cc(Cl)c1)Cc1cccs1,-1.8,104.5,6.1,3.5,5.8,3.3,·
COc1ccc(OC)c(C(C)NC(=O)C(C)n2cc([N+](=O)[O-])cn2)c1 (configuration not stated),7.1,104.9,4.9,·,3.5,-3.0,·
CC(C)CNC(=O)Nc1ccccc1F,8.8,95.8,-1.6,-1.7,-1.6,-4.9,·
Cc1nc2nc(C(F)(F)F)[nH]c2nc1C,·,103.9,·,·,·,·,·
CC(C)c1ccc(NC(=O)COC(=O)C2CC3C=CC2C3)cc1 (configuration not stated),-0.7,101.4,2.3,·,23.9,44.3*,23.9
